D1 potentiator – Potentiators of Human D1 Dopamine Receptor: qHTS; D(1A) dopamine receptor (Homo sapiens), P21728; HEK293 TREx D1 cells, calcium flux, dopamine EC20 potentiation; potentiation, % at 10 µM; hit rate 0.036% among 360,000; AID 504651, 2011; in the data active = potentiation above about 30%
TRHR PAM – qHTS for Small Molecule Agonists and Allosteric Enhancers of Human TRH Receptor: Primary Screen for Enhancers; Thyrotropin-releasing hormone receptor (Homo sapiens), P34981; TRHR cells, fluo-8 calcium fluorescence, EC20 TRH enhancement; enhancement, % at 2 µM; hit rate 0.66% among 360,000; AID 493056, 2011; in the data active = enhancement above about 30%
Target sequence (P34981 whole entry, looked up): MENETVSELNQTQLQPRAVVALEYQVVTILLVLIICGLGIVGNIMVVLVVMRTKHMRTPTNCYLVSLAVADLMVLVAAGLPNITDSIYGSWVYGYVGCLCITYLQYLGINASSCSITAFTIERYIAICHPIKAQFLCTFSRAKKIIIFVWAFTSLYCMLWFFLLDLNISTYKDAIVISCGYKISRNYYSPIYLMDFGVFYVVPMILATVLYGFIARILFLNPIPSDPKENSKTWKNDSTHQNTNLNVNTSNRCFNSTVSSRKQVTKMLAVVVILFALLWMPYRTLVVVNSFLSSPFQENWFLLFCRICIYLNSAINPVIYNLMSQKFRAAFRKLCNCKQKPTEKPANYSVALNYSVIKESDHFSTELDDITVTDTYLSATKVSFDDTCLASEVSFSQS
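Enhancer read-out: after compound pinning and an initial kinetic agonist-mode read, an EC20 of TRH (10 nM final) was injected and fluo-8 calcium signal (Ex 480/Em 530) followed at 1 s/cycle for 100 cycles in TRHR-expressing cells.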
D1 ag – Allosteric Agonists of the Human D1 Dopamine Receptor: qHTS | D(1A) dopamine receptor (Homo sapiens), P21728 | HEK293 T-REx D1 cells, calcium flux, agonist mode | activation, % at 2 µM | hit rate 1% among 360,000 | AID 504660, 2011
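Tetracycline-induced HEK293 TREx D1 cells, force-coupled to calcium signalling, were dye-loaded with a no-wash calcium kit. Compound was pin-added after a 10 s baseline. Fluorescence was read kinetically at 1 cycle/s for 180 s, with calcium rises flagged as agonism.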
D1 antag – Antagonist of Human D 1 Dopamine Receptor: qHTS; D(1A) dopamine receptor (Homo sapiens), P21728; HEK293 TREx D1 cells, calcium flux, dopamine EC80; hits give low values; activity change, negative = inhibition, % at 10 µM; hit rate 3.2% among 360,000; AID 504652, 2011; in the data active = activity change below about -30%
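Antagonism measured as reduced calcium response to an EC80 dopamine addition following 180 s compound pre-read; cells were inducible HEK293 Trex D1 plated overnight at 30 C, read kinetically at 1 cycle/sec.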
TRHR agonist – qHTS for Small Molecule Agonists and Allosteric Enhancers of Human TRH Receptor: Primary Screen for Agonists; Thyrotropin-releasing hormone receptor (Homo sapiens), P34981; TRHR cells, calcium flux fluo-8, FDSS agonist mode; activation, % at 2 µM; hit rate 0.18% among 360,000
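In this calcium-flux screen, cells bearing human TRHR are dye-loaded with fluo-8, baselined for 10 cycles, then exposed to library compounds; positive kinetic calcium responses during the agonist phase mark hits, with TRH as control.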
A number is an active result; . = inactive; / = no result given; ! = not active in a repeat. Sampled rows, rich in hits. Any-hit rate of the full collection: about 4.7%. Cut-off read from the data, not from the text of the source, unless noted: active = activation above about 30%; inactive = the rest.

SMILES	D1 potentiator	TRHR PAM	D1 ag	D1 antag	TRHR agonist
Cc1ccc(NC(=O)CSc2nc3nc(C)cc(C)c3c(=O)[nH]2)cc1	.	.	.	.	.
COCCCc1cc(F)c(S(=O)(=O)N2CCN(S(=O)(=O)c3ccc4c(c3)OCCO4)CC2)cc1F	.	.	.	.	.
C(=C\c1nccc2c1[nH]c1ccccc12)/c1ccccc1	.	.	.	-37	.
NC(=O)N/N=C/c1ccc(-c2ccc([N+](=O)[O-])cc2)o1	.	.	.	.	.
CCc1cccc(C)c1NC(=O)CCCn1nc(C)c2sc3ccccc3c2c1=O	.	.	.	-38.6	.
Cc1ccc(OCCn2c(C)c(/C=N/n3cnnc3)c3ccccc32)cc1	.	.	.	-34	.
Oc1ccccc1-c1nc2cnccn2c1Nc1ccc(Cl)cc1	.	.	.	.	.
O=C(Nc1cccs1)Nc1ccc(Br)cc1F	.	.	.	-32	.
CC1CN(C(=O)COC(=O)COc2ccc(C#N)cc2)CC(C)O1 (stereo not given)	.	.	.	-47	.
CCC(=O)c1ccc(OCC(O)CNCCc2ccc(Cl)cc2)cc1 (stereo not given)	.	.	62	.	.
Cc1ccc(S(=O)(=O)c2nc(-c3cccs3)oc2N2CCC(C)CC2)cc1	.	.	.	.	.
C[C@@H](NC(=O)c1nc[nH]c1C(=O)N[C@@H](Cc1ccccc1)C(=O)OCc1ccccc1)c1ccccc1	.	.	.	.	.
CN1C(=O)/C(=C/c2ccc(OCc3ccc(F)cc3)cc2)N(C)C1=S	.	.	.	.	.
CCOc1ccc(NS(=O)(=O)c2ccc(NC(=S)NC(C)=O)cc2)cc1	.	.	95	.	.
COc1ccc(CN2CC(C(=O)NCCc3ccccc3)CC2=O)cc1 (stereo not given)	.	.	.	.	.
Cc1cc(C)nc(Nc2n[nH]c(Cc3ccccc3)n2)n1	.	75.2	.	.	.
COc1cccc(NC(=O)Cc2nnc(SCC(=O)NC3CCCC3)n2C)c1	.	.	.	.	.
CCN(C1CCCCC1)S(=O)(=O)c1cc2c3c(c1)CCN3C(=O)CC2	.	.	.	.	.
Cc1cc(C)n2nc(C(=O)OCC(=O)NCc3ccc(Cl)cc3)nc2n1	.	.	.	-33	.
CC1(c2ccc(OC(F)F)cc2)NC(=O)N(CC(=O)Nc2ccc(OC(F)F)cc2)C1=O (stereo not given)	.	.	49.5	-43.0	.
Cc1sc2c(c1C)c(=O)n(Cc1ccccc1)c(=O)n2CC(=O)Nc1cccc(Cl)c1	.	.	.	.	.
CCOc1ccc2ncc3c(-c4ccccc4)nn(CC(=O)Nc4cccc(F)c4)c3c2c1	.	.	.	.	.
CCCn1nnc(NC(=O)/C=C/c2ccc(C(C)C)cc2)n1	.	.	38	.	.
Cc1ccc(CN2CCN(C3CCN(C(=O)Nc4ccccc4C(F)(F)F)CC3)C(=O)C2=O)cc1	.	.	.	.	.
O=C(Nc1cccc(Cl)c1)c1ccc2nc(Cc3ccccc3)oc2c1	.	.	.	.	.
SMILES	D1 potentiator	TRHR PAM	D1 ag	D1 antag	TRHR agonist
COC(=O)Cc1ccc(NC(=S)N2CCC(Cc3ccccc3)CC2)cc1	.	.	.	-32	.
Cc1ccc(C(=O)/C=C/c2ccc(-c3ccc(C)cc3)o2)cc1	.	.	.	.	.
CCn1cc(C(=O)NCCCO)c(=O)c2cc(F)c(N3CCN(C)CC3)cc21	.	.	.	.	.
Cc1cccc(OCCNc2ccc(C(F)(F)F)cc2[N+](=O)[O-])c1	.	.	.	.	.
CCN1CCN(C(=O)CCS(=O)(=O)c2cc3c(cc2Cl)NC(=O)CO3)CC1	.	.	.	.	.
CCCCN(C(=O)c1ccc2c(c1)NC(=O)CS2)c1ccccc1	/	.	.	-36	.
CCc1cccc(-n2c(=O)c3cccnc3n2CC(=O)Nc2ccccc2C(=O)OC)c1	.	.	.	.	.
Cc1cccc(NS(=O)(=O)c2ccc(C(=O)NCC(c3ccccc3)N(C)C)cc2)c1C (stereo not given)	.	.	48	.	.
O=C(c1ccc(NS(=O)(=O)c2ccccc2)cc1)N1CCCC1	.	.	.	.	.
CCc1ccc(-n2nc(CO)c(C(=O)NCCOC)n2)cc1	.	.	.	.	.
Cc1nc2n(c(=O)c1CCN1CCC(c3noc4cc(F)ccc34)CC1)CCCC2	/	.	/	-75.0	.
Cc1ccc(C(=O)N/C(=C/c2ccco2)C(=O)N2CCOCC2)cc1	/	.	.	.	.
CCOC(=O)C1(C)C=C(Nc2ccc(OC)cc2)C(=O)N1c1ccccc1 (stereo not given)	.	.	.	-42.3	.
O=C(CCCN1CCC(C(=O)c2ccc(F)cc2)CC1)c1ccc(F)cc1	.	.	.	-85	.
Cc1cc(C)c(C(=O)Nc2ccc(S(=O)(=O)Nc3onc(C)c3C)cc2)c(C)c1	.	.	.	-82	.
O=C(Nc1cccc(NC(=O)c2ccccc2Cl)c1)c1cccc(Br)c1	.	.	.	.	.
CC(C)[C@H](NC(=O)OCc1ccccc1)C(=O)OCC(=O)N1CCN(c2ccc(F)cc2)CC1	.	.	.	-65	.
CN(Cc1ccccc1)C(=O)c1ccc(CSc2nc3cccnc3n2Cc2ccccc2F)cc1	.	.	.	.	.
Cc1ccccc1CN(C)CC(=O)Nc1cccc(S(=O)(=O)N(C)c2ccccc2)c1	.	.	.	-41.3	.
CCc1ccccc1NC(=O)COc1cccc(-n2cnnn2)c1	/	.	44	.	.
CCC(=O)N1N=C(c2ccc(C)cc2)CC1c1ccco1 (stereo not given)	.	.	.	-37	.
COc1ccc(S(=O)(=O)N(CCc2ccccc2)CC(=O)NCc2ccccc2)cc1OC	.	.	.	.	.
CN(Cc1ccccc1)CC(O)COc1ccc(CNCc2ccc(Cl)s2)cc1 (stereo not given)	.	.	54	-41	.
c1cnc2c(C3NCCc4c3[nH]c3ccccc43)cccc2c1 (stereo not given)	.	.	41	-57	.
O=C(Nc1cc(S(=O)(=O)N2CCCCC2)ccc1Cl)C1=NN(c2ccccc2)C(=O)CC1	.	.	.	.	.
O=C(CNC(=O)c1ccc(Br)o1)Nc1ccncc1	.	.	.	-64	.
COc1ccc(-n2ccn(CC(=O)Nc3ccc(OC)cc3OC)c(=O)c2=O)cc1	.	.	.	.	.
CCn1c(CNc2ccc(F)cc2)nnc1SCC(=O)N1CCCc2ccccc21	.	.	.	-31	.

Bioassay records deposited in PubChem BioAssay by National Center for Advancing Translational Sciences (NCATS).
